PubChem BioAssay AID1159580 (chemical genetic matrix, 2015)
In all, about 5,500 compounds went through this assay and about 2,000 (36%) were called active. Another 18% or so got no clear call; they are omitted. The list shows a part of the results. Values without a mark were called inactive. Rule as the data show it: active = normalized growth mostly below about 0.91 (no sharp cut-off); inconclusive = no clear call, values can overlap the other calls; inactive = mostly above about 0.92.

Test: chemical genetic growth profiling, strain panel (AID 1159580);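 also: tested at 20 µM; growth read once vehicle control cultures reached saturation at 30 °C; 1 = growth at the plate median or of vehicle wells; lower values mean less growth of the strain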
Details: growth OD

## CCCCCCCCCc1ccc(O)cc1
S. cerevisiae deletion strains, locus YJR075W, strain HOC1, active compounds read low
  normalized growth: 0.256 (active)
S. cerevisiae deletion strains, locus YKL009W, strain mrt4, active compounds read low
  normalized growth: 0.616 (active)
S. cerevisiae deletion strains, locus YKL068W, active compounds read low
  normalized growth: 0.964
S. cerevisiae deletion strains, locus YKL085W, strain MDH1 (second series), active compounds read low
  normalized growth: 0.311 (active)
S. cerevisiae deletion strains, locus YKL085W, strain MDH1, active compounds read low
  normalized growth: 0.311 (active)
S. cerevisiae deletion strains, locus YKL160W, strain elf1, active compounds read low
  normalized growth: 0.0913 (active)
S. cerevisiae deletion strains, locus YKL190W, strain CNB1, active compounds read low
  normalized growth: 0.139 (active)
S. cerevisiae deletion strains, locus YKR001C, strain vps1, active compounds read low
  normalized growth: 0.352 (active)
S. cerevisiae deletion strains, locus YKR026C, strain gcn3, active compounds read low
  normalized growth: 0.0658 (active)
S. cerevisiae deletion strains, locus YKR091W, strain srl3, active compounds read low
  normalized growth: 0.0785 (active)
S. cerevisiae deletion strains, locus YLL001W, strain dnm1, active compounds read low
  normalized growth: 0.0778 (active)
S. cerevisiae deletion strains, locus YLL026W, active compounds read low
  normalized growth: 0.0571 (active)
S. cerevisiae deletion strains, locus YLL041C, strain sdh2, active compounds read low
  normalized growth: 0.0651 (active)
S. cerevisiae deletion strains, locus YLR027C, strain aat2, active compounds read low
  normalized growth: 0.0531 (active)
S. cerevisiae deletion strains, locus YLR039C, strain RIC1, active compounds read low
  normalized growth: 0.106 (active)
S. cerevisiae deletion strains, locus YLR058C, strain SHM2, active compounds read low
  normalized growth: 0.136 (active)
S. cerevisiae deletion strains, locus YLR102C, strain apc9, active compounds read low
  normalized growth: 0.901 (active)
S. cerevisiae deletion strains, locus YLR113W, strain HOG1, active compounds read low
  normalized growth: 0.117 (active)
S. cerevisiae deletion strains, locus YLR221C, strain rsa3, active compounds read low
  normalized growth: 0.0526 (active)
S. cerevisiae deletion strains, locus YLR258W, strain gsy2, active compounds read low
  normalized growth: 0.062 (active)
S. cerevisiae deletion strains, locus YLR262C, strain YPT6 (second series), active compounds read low
  normalized growth: 0.0891 (active)
S. cerevisiae deletion strains, locus YLR262C, strain YPT6, active compounds read low
  normalized growth: 0.139 (active)
S. cerevisiae deletion strains, locus YLR268W, strain sec22, active compounds read low
  normalized growth: 0.74 (active)
S. cerevisiae deletion strains, locus YLR320W, strain mms22, active compounds read low
  normalized growth: 0.071 (active)
S. cerevisiae deletion strains, locus YLR330W, strain CHS5, active compounds read low
  normalized growth: 0.321 (active)
S. cerevisiae deletion strains, locus YLR342W, strain FKS1 (second series), active compounds read low
  normalized growth: 0.102 (active)
S. cerevisiae deletion strains, locus YLR342W, strain FKS1, active compounds read low
  normalized growth: 0.0664 (active)
S. cerevisiae deletion strains, locus YLR357W, strain rsc2, active compounds read low
  normalized growth: 0.148 (active)
S. cerevisiae deletion strains, locus YLR370C, strain arc18, active compounds read low
  normalized growth: 0.0667 (active)
S. cerevisiae deletion strains, locus YLR371W, strain rom2, active compounds read low
  normalized growth: 0.622 (active)
S. cerevisiae deletion strains, locus YLR384C, strain iki3, active compounds read low
  normalized growth: 0.0786 (active)
S. cerevisiae deletion strains, locus YLR418C, strain cdc73, active compounds read low
  normalized growth: 0.323 (active)
S. cerevisiae deletion strains, locus YML016C, strain PPZ1, active compounds read low
  normalized growth: 0.191 (active)
S. cerevisiae deletion strains, locus YML032C, strain rad52, active compounds read low
  normalized growth: 0.497 (active)
S. cerevisiae deletion strains, locus YML120C, strain ndi1, active compounds read low
  normalized growth: 0.0538 (active)
S. cerevisiae deletion strains, locus YML124C, strain tub3, active compounds read low
  normalized growth: 0.908 (active)
S. cerevisiae deletion strains, locus YMR058W, strain fet3, active compounds read low
  normalized growth: 0.0622 (active)
S. cerevisiae deletion strains, locus YMR078C, strain ctf18, active compounds read low
  normalized growth: 0.611 (active)
S. cerevisiae deletion strains, locus YMR125W, strain sto1, active compounds read low
  normalized growth: 0.0742 (active)
S. cerevisiae deletion strains, locus YMR129W, active compounds read low
  normalized growth: 0.0704 (active)
S. cerevisiae deletion strains, locus YMR205C, strain PFK2, active compounds read low
  normalized growth: 0.0794 (active)
S. cerevisiae deletion strains, locus YMR223W, strain ubp8, active compounds read low
  normalized growth: 0.558 (active)
S. cerevisiae deletion strains, locus YMR231W, strain pep5, active compounds read low
  normalized growth: 0.0903 (active)
S. cerevisiae deletion strains, locus YMR263W, strain SAP30, active compounds read low
  normalized growth: 0.099 (active)
S. cerevisiae deletion strains, locus YMR307W, strain GAS1, active compounds read low
  normalized growth: 0.121 (active)
S. cerevisiae deletion strains, locus YNL067W, strain RPL9B, active compounds read low
  normalized growth: 0.254 (active)
S. cerevisiae deletion strains, locus YNL071W, strain lat1, active compounds read low
  normalized growth: 0.0615 (active)
S. cerevisiae deletion strains, locus YNL128W, strain TEP1, active compounds read low
  normalized growth: 0.119 (active)
S. cerevisiae deletion strains, locus YNL153C, strain GIM3, active compounds read low
  normalized growth: 0.117 (active)
S. cerevisiae deletion strains, locus YNL183C, strain NPR1, active compounds read low
  normalized growth: 0.00185 (active)
S. cerevisiae deletion strains, locus YNL209W, strain ssb2, active compounds read low
  normalized growth: 0.0648 (active)
S. cerevisiae deletion strains, locus YNL233W, strain BNI4, active compounds read low
  normalized growth: 0.0815 (active)
S. cerevisiae deletion strains, locus YNL248C, strain rpa49, active compounds read low
  normalized growth: 0.076 (active)
S. cerevisiae deletion strains, locus YNL250W, strain rad50, active compounds read low
  normalized growth: 0.734 (active)
S. cerevisiae deletion strains, locus YNL271C, strain bni1, active compounds read low
  normalized growth: 0.749 (active)
S. cerevisiae deletion strains, locus YNL298W, strain CLA4, active compounds read low
  normalized growth: 0.437 (active)
S. cerevisiae deletion strains, locus YNL307C, strain MCK1, active compounds read low
  normalized growth: 0.292 (active)
S. cerevisiae deletion strains, locus YNL322C, strain KRE1 (second series), active compounds read low
  normalized growth: 0.11 (active)
S. cerevisiae deletion strains, locus YNL322C, strain KRE1, active compounds read low
  normalized growth: 0.167 (active)
S. cerevisiae deletion strains, locus YNR049C, strain mso1, active compounds read low
  normalized growth: 0.0733 (active)
S. cerevisiae deletion strains, locus YNR052C, strain pop2, active compounds read low
  normalized growth: 0.538 (active)
S. cerevisiae deletion strains, locus YOL006C, strain TOP1, active compounds read low
  normalized growth: 0.217 (active)
S. cerevisiae deletion strains, locus YOL012C, strain htz1
  normalized growth: 0.624
S. cerevisiae deletion strains, locus YOL147C, strain pex11, active compounds read low
  normalized growth: 0.444 (active)
S. cerevisiae deletion strains, locus YOR001W, strain rrp6, active compounds read low
  normalized growth: 0.0626 (active)
S. cerevisiae deletion strains, locus YOR061W, strain CKA2, active compounds read low
  normalized growth: 0.102 (active)
S. cerevisiae deletion strains, locus YOR069W, strain VPS5, active compounds read low
  normalized growth: 0.217 (active)
S. cerevisiae deletion strains, locus YOR070C, strain gyp1, active compounds read low
  normalized growth: 0.063 (active)
S. cerevisiae deletion strains, locus YOR080W, strain dia2, active compounds read low
  normalized growth: 0.0669 (active)
S. cerevisiae deletion strains, locus YOR083W, strain WHI5, active compounds read low
  normalized growth: 0.0608 (active)
S. cerevisiae deletion strains, locus YOR106W, strain vam3, active compounds read low
  normalized growth: 0.0604 (active)
S. cerevisiae deletion strains, locus YOR136W, strain idh2, active compounds read low
  normalized growth: 0.758 (active)
S. cerevisiae deletion strains, locus YOR144C, strain elg1, active compounds read low
  normalized growth: 0.553 (active)
S. cerevisiae deletion strains, locus YOR184W, strain ser1, active compounds read low
  normalized growth: 0.506 (active)
S. cerevisiae deletion strains, locus YOR231W, strain MKK1, active compounds read low
  normalized growth: 0.101 (active)
S. cerevisiae deletion strains, locus YOR265W, strain rbl2, active compounds read low
  normalized growth: 0.0564 (active)
S. cerevisiae deletion strains, locus YOR270C, strain vph1, active compounds read low
  normalized growth: 0.102 (active)
S. cerevisiae deletion strains, locus YOR290C, strain snf2, active compounds read low
  normalized growth: 0.0652 (active)
S. cerevisiae deletion strains, locus YOR316C, strain cot1, active compounds read low
  normalized growth: 0.799 (active)
S. cerevisiae deletion strains, locus YPL051W, strain arl3, active compounds read low
  normalized growth: 0.0626 (active)
S. cerevisiae deletion strains, locus YPL055C, strain LGE1, active compounds read low
  normalized growth: 0.1 (active)
S. cerevisiae deletion strains, locus YPL078C, strain atp4, active compounds read low
  normalized growth: 0.0621 (active)
S. cerevisiae deletion strains, locus YPL106C, strain sse1, active compounds read low
  normalized growth: 0.0816 (active)
S. cerevisiae deletion strains, locus YPL240C, strain hsp82, active compounds read low
  normalized growth: 0.0552 (active)
S. cerevisiae deletion strains, locus YPL241C, strain CIN2, active compounds read low
  normalized growth: 0.219 (active)
S. cerevisiae deletion strains, locus YPL256C, strain CLN2, active compounds read low
  normalized growth: 0.109 (active)
S. cerevisiae deletion strains, locus YPR119W, strain clb2, active compounds read low
  normalized growth: 0.67 (active)
S. cerevisiae deletion strains, locus YPR141C, strain kar3, active compounds read low
  normalized growth: 0.992
S. cerevisiae deletion strains, locus YPR163C, strain tif3, active compounds read low
  normalized growth: 0.86 (active)
S. cerevisiae deletion strains, locus YPR167C, strain met16, active compounds read low
  normalized growth: 0.655 (active)
S. cerevisiae deletion strains, strain wtn01, active compounds read low
  normalized growth: 0.813 (active)
S. cerevisiae strains, strain wild type, active compounds read low
  normalized growth: 0.112 (active)
